# Measured values as given in PubChem BioAssay AID1782 (National Center for Advancing Translational Sciences (NCATS), 2009).
# Inconclusive results are not listed. A call without a number means that no potency is given here. Calls of active or inactive are those of the source. Calls come from the whole dose curve; as a rule, active = well fitted curve in the direction sought with a large enough effect; inconclusive = small, poorly fitted or top-dose-only effect, or another doubt; inactive = no such curve, though single readings can be large or run the other way.
# Molecular target: Pyruvate kinase PKLR (Homo sapiens) (UniProt P30613)
# Assay: Confirmation Concentration-Response Assay for Activators of Human Reticulocyte Pyruvate Kinase
# Settings: purified hPK-R, Kinase-Glo ATP luminescence, 1 h; series mostly up to 57.5 µM
# Text: Confirmatory assay NIH Chemical Genomics Center [NCGC] Wael M. Rabeh, Lyudmila Nedyalkova and Hee-Wan Park [Structural Genomics Consortium, 100 College St. Toronto, Ontario, Canada] NCGC Assay Overview: Human pyruvate kinase reticulocyte (hPK-R) enzyme was supplied as a highly purified (>95% pure) preparation from Structural Genomics Consortium in Toronto (Ontario, Canada) and assayed for its ability to generate ATP from ADP using phosphoenolpyruvate (PEP) as a substrate. ATP generation was detected in a coupled reaction by luciferase-mediated luminescence, an ATP-dependent process. Pyruvate kinase substrates, PEP and ADP, were present in the assay at Km and approximately 10-fold below Km respectively. The enzyme was assayed at an intermediate level of activity to screen for both inhibitors and activators.
# NCGC Assay Protocol Summary for R-isoform Three uL of substrate mix (at r.t.) in assay buffer (50 mM Imidazole pH7.2, 50 mM KCl, 7 mM MgCl2, 0.01% Tween 20, 0.05% BSA) was dispensed into white solid bottom 1,536 well microtiter plates so that the final concentrations of substrates in the assay were 0.1 mM ADP and 0.5 mM PEP. 23 nL of compound were delivered by a pin tool and 1 uL of enzyme mix (final concentration of 0.1 nM) in assay buffer (4 degree Celsius) was added. Plates were incubated at room temperature for 1 hour. Two uL of detection mix (Kinase-Glo, Promega; at 4 degree Celsius protected from light) was added and luminescence read by a ViewLux (Perkin Elmer) at 1 second exposure/plate. Data were normalized to the uninhibited (row 31). Additionally, a no enzyme and 5-fold enzyme control was dispensed in row 32, split equally between the two conditions.
# Pyruvate kinase PKLR (Homo sapiens), sequence (P30613 whole entry, looked up): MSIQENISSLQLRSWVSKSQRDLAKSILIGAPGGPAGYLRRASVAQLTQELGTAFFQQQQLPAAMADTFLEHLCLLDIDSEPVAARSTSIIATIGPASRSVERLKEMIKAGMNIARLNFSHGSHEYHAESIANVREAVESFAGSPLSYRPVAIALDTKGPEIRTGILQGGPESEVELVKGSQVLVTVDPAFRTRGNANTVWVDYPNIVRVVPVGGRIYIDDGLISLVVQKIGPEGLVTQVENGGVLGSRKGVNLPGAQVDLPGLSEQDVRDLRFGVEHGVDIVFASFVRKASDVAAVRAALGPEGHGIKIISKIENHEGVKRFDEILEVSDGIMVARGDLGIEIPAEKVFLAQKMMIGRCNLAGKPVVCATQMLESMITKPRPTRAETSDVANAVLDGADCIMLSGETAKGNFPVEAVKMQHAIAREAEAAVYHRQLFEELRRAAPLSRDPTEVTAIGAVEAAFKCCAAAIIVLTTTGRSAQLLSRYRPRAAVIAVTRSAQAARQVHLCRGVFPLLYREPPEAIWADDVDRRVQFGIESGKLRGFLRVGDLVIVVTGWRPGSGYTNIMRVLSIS
row,SMILES,Potency
1,Cc1cc2c(s1)c1cnn(Cc3ccccc3F)c(=O)c1n2C,inactive
2,Cc1cc2c(s1)c1cnn(Cc3ccc(C(F)(F)F)cc3F)c(=O)c1n2C,inactive
3,CC1(C)CCc2cc(S(=O)(=O)N3CCN(S(=O)(=O)c4c(F)cccc4F)CC3)ccc2O1,inactive
4,CCCCCn1ncc2c3sc(C)cc3n(C)c2c1=O,inactive
5,COc1ccc(S(=O)(=O)N2CCN(S(=O)(=O)c3ccc4c(c3)OCCO4)CC2)cc1,1410 nM (active)
6,Cn1c2cc(CO)sc2c2cnn(Cc3ccccc3F)c(=O)c21,inactive
7,COc1ccc(Cn2ncc3c4sc(C)cc4n(C)c3c2=O)cc1,inactive
8,COc1cc2c(s1)c1cnn(Cc3ccccc3F)c(=O)c1n2C,inactive
9,Cc1ccc(Cn2ncc3c4sc(C)cc4n(C)c3c2=O)cc1,inactive
10,CCc1cc2c(s1)c1cnn(Cc3ccccc3F)c(=O)c1n2C,inactive
11,O=S(=O)(c1ccc(F)cc1)N1CCN(S(=O)(=O)c2ccc3c(c2)OCCO3)CC1,inactive
12,Cc1cc2c(s1)c1cnn(Cc3ccccc3Cl)c(=O)c1n2C,inactive
13,CCCc1cc(F)c(S(=O)(=O)N2CCN(S(=O)(=O)c3ccc4c(c3)OCCO4)CC2)cc1F,inactive
14,Cc1cc2c(s1)c1c(C)nn(Cc3ccccc3F)c(=O)c1n2C,inactive
15,CCn1c2cc(C)sc2c2cnn(Cc3ccccc3F)c(=O)c21,inactive
16,O=S(=O)(NCCNS(=O)(=O)c1c(F)cccc1F)c1ccc2c(c1)OCCO2,inactive
17,N#Cc1ccc(S(=O)(=O)N2CCN(S(=O)(=O)c3ccc4c(c3)OCCO4)CC2)cc1,inactive
18,Cc1cc2c(s1)c1cnn(Cc3ccccc3F)c(=O)c1n2C(C)C,inactive
19,Cc1cc2c(s1)c1cnn(Cc3ccc(C(F)(F)F)cc3)c(=O)c1n2C,inactive
20,Cc1cc2c(s1)c1cnn(Cc3ccc(F)cc3F)c(=O)c1n2C,inactive

row,SMILES,Potency
1,COc1ccc(Cn2ncc3c4sc(C)cc4n(C)c3c2=O)cc1F,inactive
2,Cc1cc2c(s1)c1cnn(Cc3ccc(C)c(F)c3F)c(=O)c1n2C,inactive
3,Cc1cc2c(s1)c1cnn(Cc3ccc(F)cc3)c(=O)c1n2C,inactive
4,O=S(=O)(c1ccc2c(c1)OCCO2)N1CCN(S(=O)(=O)c2cccc[n+]2[O-])CC1,inactive
5,COC(=O)c1cc2c(s1)c1cnn(Cc3ccccc3F)c(=O)c1n2C,inactive
6,Cc1ccc(Cn2ncc3c4sc(C)cc4n(C)c3c2=O)c(C)c1,inactive
7,Cc1cc2c(s1)c1cnn(Cc3ccc(C(C)C)cc3)c(=O)c1n2C,inactive
8,COc1ccc(S(=O)(=O)N2CCN(S(=O)(=O)c3c(F)cccc3F)CC2)cc1,inactive
9,Cn1c2cc(C#N)sc2c2cnn(Cc3ccccc3F)c(=O)c21,inactive
10,O=S(=O)(c1c(F)cccc1F)N1CCN(S(=O)(=O)c2c(F)cccc2F)CC1,inactive
11,Cc1cc2[nH]c3c(=O)n(Cc4ccccc4F)ncc3c2s1,inactive
12,Cn1c2cc(B(O)O)sc2c2cnn(Cc3ccccc3F)c(=O)c21,inactive
13,O=C(c1c(F)cccc1F)N1CCN(S(=O)(=O)c2ccc3c(c2)OCCO3)CC1,inactive
14,Cc1cc2c(s1)c1cnn(Cc3ccc(-c4ccccc4)cc3)c(=O)c1n2C,inactive
15,CSc1cc2c(s1)c1cnn(Cc3ccccc3F)c(=O)c1n2C,inactive
16,O=S(=O)(c1ccc2c(c1)OCCO2)N1CCN(S(=O)(=O)c2ccc3c(c2)OCCO3)CC1,inactive
17,O=S(=O)(c1ccc(Cl)cc1)N1CCN(S(=O)(=O)c2ccc3c(c2)OCCO3)CC1,inactive
18,O=S(=O)(c1cccc(C(F)(F)F)c1)N1CCN(S(=O)(=O)c2ccc3c(c2)OCCO3)CC1,inactive
19,Cn1c2cc([N+](=O)[O-])sc2c2cnn(Cc3ccccc3F)c(=O)c21,inactive
20,O=S(=O)(c1ccc2c(c1)OCO2)N1CCN(S(=O)(=O)c2c(F)cccc2F)CC1,inactive
